Measurements taken from PubChem BioAssay (EPA / NIEHS).
Where “and” joins values, the source holds several entries; their conditions need not be identical. Equal entries are not always repeated. A structure can be active in one record and inactive in another. Calls of active or inactive are those of the source. How the source made its calls: active means hit-call score of the fitted dose curve at least 0.9, where 1 is the maximum; inactive means score below 0.9.

Key:
[1] = ATG_NFI_CIS: Attagene CIS-FACTORIAL HepG2 Assay for human Nuclear Factor I (NFI) (AID 2282989); settings: HepG2 cis-regulatory reporter, NFI response element transcription; actives raise or lower the signal
Summary of the method: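 Transient MRTU transfection of HepG2 → 24 h chemical dosing → total RNA, oligo(dT) RT → PCR, 6-FAM primer extension, HpaI cut → capillary electrophoresis. Endpoint fitted bidirectionally relative to DMSO.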

[2] = molecular target: Myc proto-oncogene protein (Homo sapiens) (UniProt P01106); test: ATG_Myc_CIS: Attagene CIS-FACTORIAL HepG2 Assay for human Myelocytomatosis (Myc) Proto-Oncogene Transcription Factor (AID 2282990); settings: HepG2, Attagene cis-reporter transcription factor activity; actives raise or lower the signal
Chain of Myc proto-oncogene protein (Homo sapiens) (P01106 whole entry, looked up): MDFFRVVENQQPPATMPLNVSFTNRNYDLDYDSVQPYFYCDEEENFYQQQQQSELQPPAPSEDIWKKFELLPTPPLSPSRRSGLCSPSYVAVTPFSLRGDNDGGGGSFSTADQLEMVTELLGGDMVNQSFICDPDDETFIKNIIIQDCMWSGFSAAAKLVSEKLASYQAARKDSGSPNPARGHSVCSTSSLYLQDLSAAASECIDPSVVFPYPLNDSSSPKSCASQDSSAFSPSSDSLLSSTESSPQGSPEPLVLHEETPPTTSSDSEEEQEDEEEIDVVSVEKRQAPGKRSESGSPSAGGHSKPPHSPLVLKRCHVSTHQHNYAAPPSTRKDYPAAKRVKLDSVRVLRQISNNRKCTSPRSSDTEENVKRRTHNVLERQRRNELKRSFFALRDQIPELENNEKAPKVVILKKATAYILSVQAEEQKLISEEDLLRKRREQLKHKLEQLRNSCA
Summary of the method: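 Cells of the HepG2 human liver line bear multiple cis-driven reporter transcription units. Reporter mRNA after 24 h exposure is reverse-transcribed, amplified, labelled and resolved by capillary electrophoresis, with gain- or loss-of-signal fitting relative to DMSO.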

[3] = ATG_NF_kB_CIS: Attagene CIS-FACTORIAL HepG2 Assay for human Nuclear Factor Kappa B (NF-kB) (AID 2282991); settings: HepG2 Attagene cis-factorial NF-kB reporter mRNA; actives raise or lower the signal
Summary of the method: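 Endogenous transcription factor activity in HepG2 was captured via cis-regulated reporter constructs; after 24 h dosing, reporter mRNA was reverse-transcribed, amplified, fluorescently labelled and sized by capillary electrophoresis, with activity fitted bidirectionally relative to DMSO.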

[4] = ATG_NRF2_ARE_CIS: Attagene CIS-FACTORIAL HepG2 Assay for human Nuclear Factor Erythroid 2 Related Factor 2 (NFR2) response to Antioxidant Response Elements (ARE) (AID 2282992); settings: HepG2 Attagene ARE/NRF2 reporter, transcription factor activity; actives raise or lower the signal;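 on AC50: reporter mRNA level measured by RT-PCR and capillary electrophoresis fluorescence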
Summary of the method: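 HepG2 cells transiently transfected with multiplexed cis-element reporter constructs, 24 h after chemical dosing; reporter mRNA quantified by RT-PCR, fluorescent primer extension, HpaI digestion and capillary electrophoresis. Bidirectional fit relative to DMSO.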

[5] = ATG_Oct_MLP_CIS: Attagene CIS-FACTORIAL HepG2 Assay for human Octamer-Binding Transcription Factor (Oct) (AID 2282993); settings: HepG2 Attagene cis-factorial Oct reporter, mRNA; actives raise or lower the signal
Summary of the method: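 Transient MRTU transfection of HepG2 → 24 h compound treatment → RNA isolation, reverse transcription, PCR → 6-FAM primer extension, HpaI digest → capillary electrophoresis. Activity fitted both directions against DMSO.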

[6] = molecular target: Cellular tumor antigen p53 (Homo sapiens) (UniProt P04637); test: ATG_p53_CIS: Attagene CIS-FACTORIAL HepG2 Assay for human p53 Transcription Factor (AID 2282994); settings: HepG2 p53 cis-element reporter, Attagene mRNA; actives raise or lower the signal
Chain of Cellular tumor antigen p53 (Homo sapiens) (P04637 whole entry, looked up): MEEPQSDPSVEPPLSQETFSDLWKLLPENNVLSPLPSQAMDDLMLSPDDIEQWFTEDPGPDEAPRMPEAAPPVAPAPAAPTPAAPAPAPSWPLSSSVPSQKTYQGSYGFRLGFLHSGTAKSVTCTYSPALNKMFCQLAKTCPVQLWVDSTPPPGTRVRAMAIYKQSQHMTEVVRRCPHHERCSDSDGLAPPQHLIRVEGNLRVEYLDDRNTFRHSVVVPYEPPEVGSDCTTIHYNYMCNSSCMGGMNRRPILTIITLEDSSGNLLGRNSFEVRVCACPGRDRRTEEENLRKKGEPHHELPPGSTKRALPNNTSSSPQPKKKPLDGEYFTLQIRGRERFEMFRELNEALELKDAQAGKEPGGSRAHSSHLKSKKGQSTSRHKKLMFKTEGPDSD
Summary of the method: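 HepG2 cells transiently transfected with cis-regulated multiple reporter transcription units, dosed 24 h. Reporter mRNA measured by RT-PCR, 6-FAM primer extension, HpaI digestion and capillary electrophoresis; bidirectional fit relative to DMSO.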

[7] = BSK_3C_TissueFactor: BioMAP Diversity Plus: 3C Assay for Tissue Factor Biomarker Activity (AID 2282997); settings: BioMAP 3C HUVEC, tissue factor biomarker readout; actives raise or lower the signal
Summary of the method: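 ELISA read-out of Tissue Factor levels on human umbilical vein endothelium collected 24 h after chemical dosing. Gain or loss of signal was fitted relative to DMSO.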

[8] = BSK_3C_uPAR: BioMAP Diversity Plus: 3C Assay for Urokinase-type plasminogen activator receptor (uPAR) Biomarker Activity (AID 2282998); settings: BioMAP 3C HUVEC, uPAR biomarker ELISA; actives raise or lower the signal
Summary of the method: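 ELISA readout of uPAR on human vascular endothelium (umbilical vein primary cells), taken 24 h after chemical dosing. Increases and decreases are both fitted relative to DMSO vehicle.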

[9] = BSK_3C_VCAM1: BioMAP Diversity Plus: 3C Assay for Vascular cell adhesion molecule 1 (VCAM1) Biomarker Activity (AID 2282999); settings: BioMAP 3C HUVEC, VCAM1 ELISA, cytokine-stimulated; actives raise or lower the signal
Summary of the method: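 Endothelial cells from human umbilical vein are treated with test chemical. At 24 h, VCAM-1 is measured by ELISA, and responses in either direction are fitted relative to DMSO.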

[10] = BSK_4H_Eotaxin3: BioMAP Diversity Plus: 4H Assay for Eotaxin 3 Biomarker Activity (AID 2283000); settings: primary human endothelial cells (HUVEC); actives raise or lower the signal
Summary of the method: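 Chemicals were added to human umbilical vein endothelium cultures, and Eotaxin-3 was quantified by ELISA at 24 h. Values were derived by bidirectional fitting with DMSO serving as negative control and activity baseline.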

Measured: AC50

C=C[C@](C)(O)CC[C@@H]1[C@@]2(C)CCCC(C)(C)[C@@H]2CC[C@@]1(C)O
inactive: [1] | [2] | [3] | [5] | [6]
active: [4] 6.58 µM

O=c1[nH]c(=O)c2[nH]c(=O)[nH]c2[nH]1
inactive: [1] | [2] | [3] | [4] | [5] | [6]

O=c1[nH]nc(-c2ccc([N+](=O)[O-])o2)o1
active: [4] 61.3 µM
inactive: [1] | [2] | [3] | [5] | [6]

CN(C)c1ccc(C(=N)c2ccc(N(C)C)cc2)cc1
active: [1] 0.162 µM | [5] 0.143 µM | [6] 29.4 µM
inactive: [2] | [3] | [4]

CN1C(=O)N(C)C(O)C1O (stereo not given)
inactive: [1] | [2] | [3] | [4] | [5] | [6] | [7] | [8] | [9] | [10]

Cc1cnc(NC(=O)C2=C(O)c3ccccc3S(=O)(=O)N2C)s1
inactive: [1] | [2] | [3] | [4] | [5] | [6]

COC(=O)C1=C(C)NC(C)=C(C(=O)OCC(C)C)C1c1ccccc1[N+](=O)[O-] (stereo not given)
inactive: [1] | [2] | [3] | [4] | [5] | [6]

CC(=O)C=CC1C(C)=CCC(C)C1(C)C (stereo not given)
active: [4] 27.8 µM
inactive: [1] | [2] | [3] | [5] | [6]

CNC(=S)N(C)C
inactive: [1] | [2] | [3] | [4] | [5] | [6]

C=CC(=O)OCCC(=O)O
inactive: [1] | [2] | [3] | [5] | [6]
active: [4] 43.2 µM

N#CCc1ccc(Cl)cc1Cl
inactive: [1] | [2] | [3] | [4] | [5] | [6]

COC(=O)c1ccc2cc(C(=O)OC)ccc2c1
inactive: [1] | [2] | [3] | [4] | [5] | [6]

CC1=Nc2ccc3ccccc3c2C1(C)C
inactive: [1] | [2] | [3] | [5] | [6]
active: [4] 100 µM

Cc1cc(O)c(Cl)c(C)c1Cl
active: [4] 33.4 µM
inactive: [1] | [2] | [3] | [5] | [6]

Cc1cc(C)c(C(=O)O)c(C)c1
inactive: [1] | [2] | [3] | [4] | [5] | [6]

CCCCCCCCCCCSCC(=O)O
inactive: [1] | [2] | [3] | [4] | [6]
active: [5] 79.2 µM

CC(=O)OCC(=O)[C@@]12N=C(C)O[C@@H]1C[C@H]1[C@@H]3CCC4=CC(=O)C=C[C@]4(C)[C@H]3[C@@H](O)C[C@@]12C
inactive: [1] | [2] | [3] | [4] | [5] | [6]

CCCCNc1ccc(NCCCC)c2c1C(=O)c1ccccc1C2=O
inactive: [1] | [2] | [3] | [5] | [6] | [7] | [8] | [9] | [10]
active: [4] 1.47 µM

FC(F)=C(F)OC(F)(F)C(F)(F)C(F)(F)F
inactive: [1] | [2] | [3] | [4] | [5] | [6]

O=C(O)c1cc2ccccc2nc1C(=O)O
inactive: [1] | [2] | [3] | [4] | [5] | [6]

CCCCOCCOC(=O)COc1nc(Cl)c(Cl)cc1Cl
inactive: [1] | [2] | [3] | [4] | [5] | [6]

Nc1ccc(-c2ccc(F)cc2)cc1
inactive: [1] | [2] | [3] | [4] | [5] | [6]

O=C1CC2CC1C1CCCC21 (stereo not given)
active: [4] 72.4 µM
inactive: [1] | [2] | [3] | [5] | [6]

CC(C)=CC1CC(C)CCO1 (stereo not given)
inactive: [1] | [2] | [3] | [4] | [5] | [6]

O=C(c1ccc(O)cc1)c1ccc(O)cc1O
active: [4] 100 µM | [6] 100 µM | [8] 15.9 µM | [10] 13.9 µM and 20 µM
inactive: [1] | [2] | [3] | [5] | [7] | [8] | [9]

CCOC(=O)N1CCC(=C2c3ccc(Cl)cc3CCc3cccnc32)CC1
active: [6] 7.13 µM
inactive: [1] | [2] | [3] | [4] | [5]

O=C(Nc1ccccc1SSc1ccccc1NC(=O)c1ccccc1)c1ccccc1
active: [4] 29.2 µM | [7] 1.15 µM | [8] 9.54 µM | [9] 11.5 µM | [10] 20 µM
inactive: [1] | [2] | [3] | [5] | [6]

CCCCCCCCCCCCCOP(=O)(O)O
inactive: [1] | [2] | [3] | [4] | [5] | [6]
